In the supplement of paper PMC3334620:
Over roughly 33,000 sequences, “E-score (-0.5 to 0.5)” has its median near -8e-05; the highest 2% begin near 0.23. The entries come from a sample that favours the highest values as a whole.

What follows are sequences tested against T1, Nrg2 (UniProt P38082) (assay: PBM E-score (8-mer binding enrichment) (E-score (-0.5 to 0.5)); higher = stronger / more preferred TF binding). Details: protein concentration: 100 nM; construct: GST-full length.
T1 sequence: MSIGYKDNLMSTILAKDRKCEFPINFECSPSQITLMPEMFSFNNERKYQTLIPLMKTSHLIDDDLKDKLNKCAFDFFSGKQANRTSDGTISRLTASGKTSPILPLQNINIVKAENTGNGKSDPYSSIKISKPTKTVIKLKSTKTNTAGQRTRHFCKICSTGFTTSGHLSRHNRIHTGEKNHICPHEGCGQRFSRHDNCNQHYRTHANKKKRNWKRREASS
Protocol: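 Universal 'all 10-mer' protein binding microarrays (Agilent AMADID 015681) probed with GST-tagged S. cerevisiae TFs (full-length or DBD) made by in vitro transcription/translation (PURExpress), about 100-200 nM. Bound TF was detected with fluorescent anti-GST. Each ungapped 8-mer (which stands for itself and its reverse complement) is scored by the PBM enrichment score (E-score), a modified Wilcoxon-Mann-Whitney statistic from -0.5 to +0.5, computed with the Universal PBM Analysis Suite. Scale: above 0.35 generally sequence-specific binding.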

Row | Sequence | PBM E-score
1 | CGGGTCTA | -0.0249
2 | CAAGGGAG | -0.0764
3 | CCATCCTC | -0.111
4 | CATGTAGG | 0.092
5 | CCGTGGAA | -0.00678
6 | ACGCGCGC | 0.279
7 | ACTAACGA | 0.00448
8 | GATACTAC | 0.13
9 | ATCTCAAC | 0.158
10 | ACCGCGCT | 0.0712
11 | CAATACAG | 0.125
12 | AGCTTTCG | -0.106
13 | GCAGGGTA | 0.164
14 | AAAAGGCC | -0.197
15 | ATAAATTG | 0.272
16 | AAGGGAGC | -0.187
17 | AGCAATAT | 0.0474
18 | GAATTTCC | 0.252
19 | CTGAACGA | -0.166
20 | GTCTTGCA | 0.0101
21 | TCATTAAA | 0.35
22 | ACCCCCTA | -0.391
23 | GTAGGCGA | 0.0848
24 | CTCTATAC | -0.0911
25 | CCATGCAG | 0.155

Row | Sequence | PBM E-score
26 | CGAATACA | 0.0068
27 | CAGTAATA | 0.161
28 | CCTGGGTA | -0.159
29 | GACTACGC | -0.187
30 | CACCCTGG | 0.0652
31 | CTTAGTAA | 0.0233
32 | TACCATCA | -0.169
33 | ACGCGCAG | 0.025
34 | TCATATCA | 0.0508
35 | ACCTCACT | -0.0963
36 | GGCAACTA | 0.194
37 | TTATTCAA | 0.029
38 | ATTATTCA | 0.23
39 | ATTAGTGA | 0.114
40 | AGCTCTGA | -0.199
41 | GCGTGAGC | 0.142
42 | AGTAGTTA | 0.0579
43 | AGAAGCCC | -0.0779
44 | AAGAGCAT | -0.0179
45 | AAGCAGTC | -0.135
46 | GGCGAACA | -0.00418
47 | ATTCCACC | 0.0335
48 | TGCTTGAA | 0.0462
49 | CATTAAGA | -0.214
50 | AGAACCGC | 0.0943

Row | Sequence | PBM E-score
51 | ATTAGTTG | 0.256
52 | CGCTTACG | -0.284
53 | CTGCACGA | 0.0401
54 | ACGCGATA | 0.0412
55 | ATATCTCC | 0.251
56 | ATTATGCA | -0.00258
57 | CGCTTATC | -0.0744
58 | CGCGGGCA | 0.281
59 | AACAAGTA | -0.0255
60 | CTTGGTCA | 0.138
61 | AAGGTTTG | 0.0916
62 | GGGTTTAC | -0.0342
63 | CAAGGGAC | 0.261
64 | CTAATTGA | 0.0446
65 | GGGCGACA | -0.132
66 | GCGCGCCC | 0.0648
67 | CGACGGTA | 0.0706
68 | CTGTTCGC | 0.0452
69 | CGGGACCA | -0.173
70 | ATGATGGG | 0.0257
71 | ACGAACAA | 0.124
72 | TAACTGCA | 0.157
73 | AATATAGG | 0.229
74 | ACGAATTA | 0.1
75 | ACCCAGGA | -0.227

Row | Sequence | PBM E-score
76 | ATACCTTC | -0.0248
77 | GATTGGCA | -0.0954
78 | AATGCAAC | 0.127
79 | AAAGCGCA | 0.012
80 | GAGTAAGA | -0.0102
81 | TGAATCAA | 0.232
82 | ATTATACG | 0.252
83 | AATTTATC | 0.312
84 | AACCCCTA | 0.25
85 | CAGTATCA | -0.0774
86 | GGTTCAGA | 0.0397
87 | ACAGTTTA | -0.0808
88 | GCCTGACC | -0.0177
89 | GACAGACA | 0.248
90 | CATTTATC | 0.0481
91 | ACCTACAT | 0.00858
92 | CTGGCGCA | -0.117
93 | GGTGCCTA | -0.0877
94 | ATTCGACC | -0.0786
95 | GACTCCCA | -0.248
96 | ACCCTGGC | 0.338
97 | CAACCCTC | 0.0136
98 | GAGCGCGA | 0.196
99 | ATAAAAAG | 0.257
100 | ATTTCGCA | 0.274

Row | Sequence | PBM E-score
101 | CTCATCCC | -0.234
102 | CCTCGTAC | 0.0199
103 | CTGGTTCC | 0.158
104 | ACCAAGTG | -0.0903
105 | CATTGGTA | 0.0651
106 | AGGCGGGG | 0.0214
107 | ATAATACG | 0.18
108 | GAATAACA | 0.265
109 | AACGCGAA | 0.249
110 | CCCGAACG | -0.0859
111 | ATAATTAC | 0.176
112 | AAACAGTG | 0.167
113 | GCGTTAGA | 0.0176
114 | ATTAACCG | 0.107
115 | ACCGTTCA | -0.164
116 | CCAACGGA | -0.031
117 | ACTCCCCA | -0.0321
118 | TAATAACA | 0.00017
119 | GCGGGTCC | -0.0518
120 | CATACATA | 0.219
121 | ACGAACGA | 0.0396
122 | GAGACGGC | -0.0458
123 | TTAATAAA | 0.201
124 | CAGGGTCC | 0.446
125 | AATACTAC | 0.0385

Row | Sequence | PBM E-score
126 | CAGAAAGG | 0.0423
127 | CGAGGGTA | 0.0487
128 | GCTCGAGC | 0.24
129 | CTCGATAC | 0.245
130 | GCTGCCAC | -0.138
131 | ACCTATAA | -0.112
132 | ATCAGAAA | -0.042
133 | AACGATGA | 0.0545
134 | CGATTATA | 0.138
135 | GGCGTCGA | 0.148
136 | ATTTCGCG | 0.275
137 | CATTGACG | -0.0426
138 | CGCAATAC | 0.231
139 | GAACCCCC | -0.322
140 | AGGTCCAC | -0.199
141 | GAGCGACC | -0.168
142 | CGCATGCA | 0.246
143 | CCCAATAG | 0.00098
144 | GCAAAACC | 0.0964
145 | AGCATCGC | -0.0887
146 | ACCCCTAG | 0.153
147 | CTCGATTC | 0.15
148 | AACCCTGC | 0.134
149 | AGCTAGCT | 0.244
150 | GATAAATA | 0.262

Row | Sequence | PBM E-score
151 | AGTCCCTC | -0.0587
152 | ATGGCAGG | 0.12
153 | ATTAAAAA | 0.246
154 | AAGACGGT | -0.161
155 | CGTCCTTA | -0.0686
156 | CCGGGCAC | -0.16
157 | ACGACCAA | -0.12
158 | AATTGTGA | 0.116
159 | GTACGCAA | -0.131
160 | ACGTCTTG | -0.0332
161 | CGACAATC | 0.009
162 | ATTCAGGG | 0.367
163 | ACCCCTGG | 0.0828
164 | GATTAGAC | 0.0407
165 | GTCGCGAA | 0.125
166 | ACATAGTA | 0.0458
167 | CTATATTA | 0.229
168 | TCGAACAA | 0.259
169 | ACTATATA | 0.23
170 | ATAATTGA | 0.276
171 | AGGACAGA | 0.0623
172 | GCTCATTA | -0.058
173 | AATTCAAG | 0.0675
